This passage reports Potency, activity change, negative = inhibition and activity change, negative = viability loss results from PubChem BioAssay (NCATS).

Test [1] has as its target Calcium and integrin-binding protein 1 (Homo sapiens) (UniProt Q99828). The test can be described thus: Primary qHTS for Identification of Calcium Integrin Binding Protein 1 (CIB1) Competitor (AID 1508620).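 Further: GST tagged CIB1 binding a fluorescein labelled alphaIIb integrin peptide tracer; top concentration of the series differs between compounds.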 The method, boiled down: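 Fluorescence polarization competition: CIB1-GST (1 uM final) preincubated with compound 15 min at room temperature, then FITC-labeled alphaIIb peptide (100 nM final) added for another 15 min. Polarization read at Ex 480/Em 540.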
On the technique in general: In qHTS, concentration-response curves come from the screen itself.

The nature of test [2]: Primary qHTS for inhibitors of nuclear receptor binding SET domain protein 2 (NSD2) in an isogenic RCH-ACV NSD2 p.E1099K mutant (9B) (AID 1645876). Further: nearly all actives have a fitted effect of over 70% in size. Further: potency means the concentration at half of the fitted maximal effect.

Results filed as inconclusive are left out. A number with no mark means an inactive call. Activity calls are given as the source filed them. The call rests on the fitted dose curve; in most records, active means well fitted inhibition curve with a large enough effect; inconclusive means small, poorly fitted or top-dose-only effect; inactive means flat fitted curve, though single readings scatter.
On the % scale 0 is the no-effect control and ±100 the full control effect.

Calcium and integrin-binding protein 1 (Homo sapiens), sequence (Q99828 whole entry, looked up): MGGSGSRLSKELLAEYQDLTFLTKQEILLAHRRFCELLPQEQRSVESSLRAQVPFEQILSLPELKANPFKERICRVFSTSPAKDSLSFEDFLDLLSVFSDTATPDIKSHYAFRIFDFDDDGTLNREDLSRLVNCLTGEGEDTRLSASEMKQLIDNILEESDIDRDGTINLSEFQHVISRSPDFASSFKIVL

Turning to `C/C(=C\CCC(C)CCO)C(=O)OC1(C)CCC2C(C(=O)O)=COC(OC3OC(CO)C(O)C(O)C3O)C21` (centres undefined), the Potency entry in test [1] and in test [2] was “inactive” in each case.
`CC[C@H](NC(=O)[C@H](CS(=O)(=O)CC1CC1)N[C@@H](c1ccc(F)cc1)C(F)(F)F)C(=O)C(=O)NC1CC1`: the Potency entry in test [1] and in test [2] was “inactive” each time.
`COC(=O)CC(O)C1OC(c2ccccc2)C(O)C1O` (centres undefined): the Potency entry in test [1] and in test [2] was “inactive” in each case.
With `COc1c2c(c(C)c3c1C(=O)OC3)O[C@@]1(C)CC(O)C(C(C)(C)O)[C@](C)(CCC(=O)O)[C@H]1C2` (some centres undefined), the Potency result in test [1] and in test [2] was “inactive” each time.
On to `CC(C)c1ccc2c(c1)C(=O)CC1[C@@](C)(C(=O)O)CCC[C@]21C` (some centres undefined), for which the Potency result in test [1] and in test [2] was “inactive” each time.
Consider `CC(C)(O)c1ccc2c(c1)C(O)C[C@H]1[C@](C)(C(=O)O)CCC[C@]21C` (some centres undefined), for which the Potency result in test [1] and in test [2] was “inactive” throughout.
For the compound `Cc1cc(C)cc(C(=O)NOCCCCCC(=O)NO)c1`, in test [1], the Potency entry was “inactive”. For the same compound, the Potency in test [2] was 515 nM (active).
`CC1=C2C3OC(=O)C(C)C3(O)CCC2(C)CCC1O` (centres undefined): the Potency entry in test [1] and in test [2] was “inactive” throughout.
As for `COC1CC(OC2CCC3(C)C(=CCC4C3C(OC(C)=O)C(OC(=O)/C=C/c3ccccc3)C3(C)C(C(C)O)CCC43O)C2)OC(C)C1OC1CC(OC)C(OC2OC(C)C(OC3OC(CO)C(O)C(O)C3O)C(OC)C2O)C(C)O1` (centres undefined), the activity change, negative = inhibition in test [1] is -8.58% [at 12.4 µM]. The activity change, negative = viability loss in test [2] was -12.2% [at 9.23 µM].
Regarding `C=C1CCC[C@]2(C)CC[C@@H](C(=C)C(=O)O)[C@H](O)[C@@H]12`, the Potency entry in test [1] and in test [2] was “inactive” each time.
Consider `C[C@@H]1O[C@@H](O[C@H]2[C@H](O[C@H]3CC[C@@]4(C)C(CC[C@]5(C)C4CC=C4[C@@H]6CC(C)(C)CC[C@]6(C(=O)O[C@@H]6OC[C@H](O)[C@H](O)[C@H]6O[C@@H]6O[C@@H](C)[C@H](O[C@@H]7O[C@H](CO)[C@@H](O)[C@H](O)[C@H]7O)[C@H](O)[C@H]6O)[C@H](O)C[C@]45C)C3(C)C)O[C@H](CO)[C@@H](O[C@@H]3OC[C@@H](O)[C@H](O)[C@H]3O)[C@@H]2O)[C@H](O)[C@H](O)[C@H]1O` (some centres undefined), for which, in test [1], the activity change, negative = inhibition is -1.57% [at 12.4 µM]. The activity change, negative = viability loss in test [2] was -6.56% [at 9.23 µM].
As for `C[C@@]1(O)[C@H](O)[C@@H](CO)O[C@H]1n1ccc(N)nc1=O`, the Potency result in test [1] was “inactive”. Also, the Potency in test [2] is 20500 nM (active).
For the compound `CC(=O)OC1C(=O)C2(C)C(O)CC3OCC3(OC(C)=O)C2C(OC(=O)c2ccccc2)C2(O)CC(OC(=O)C(O)C(NC(=O)c3ccccc3)c3ccccc3)C(C)=C1C2(C)C` (centres undefined), the Potency result in test [1] is “inactive”. For the same compound, in test [2], the Potency is 5.2 nM (active).
The like results for `COC(=O)C1=CO[C@@H](O[C@@H]2O[C@H](CO)[C@@H](O)[C@H](O)[C@H]2O)[C@@H]2C(COC(C)=O)=C[C@H](O)[C@H]12` were, in that order, “inactive” and “inactive”.
The like results for `C/C=C1\[C@H](O[C@@H]2O[C@H](CO)[C@@H](O)[C@H](O)[C@H]2O)OC=C2C(=O)OCCc3ccc(O)c(c3)Oc3ccc(cc3)CCOC(=O)C[C@H]21` were, in that order, “inactive” and “inactive”.
Regarding `COC1CC(O[C@H]2CC[C@@]3(C)C(CCC4C3[C@H](OC(C)=O)[C@@H](OC(=O)/C=C/c3ccccc3)[C@]3(C)C(C(C)=O)CC[C@]43O)C2)OC(C)C1OC1CC(OC)C(OC2CC(OC)C(OC3OC(C)C(OC4OC(CO)C(O)C(O)C4O)C(OC)C3O)C(C)O2)C(C)O1` (some centres undefined), the activity change, negative = inhibition in test [1] is 3.75% [at 12.4 µM]. The activity change, negative = viability loss in test [2] was -23.3% [at 9.23 µM].
Turning to `O=C(OC[C@@]1(O)CO[C@@H](O[C@H]2[C@H](Oc3ccc(O)cc3)O[C@H](CO)[C@@H](O)[C@@H]2O)[C@@H]1O)c1ccc(O)cc1`, the Potency entry in test [1] and in test [2] was “inactive” in each case.
For `CC1(C)CC[C@]2(C(=O)O[C@@H]3O[C@H](CO)[C@@H](O)[C@H](O)[C@H]3O)CC[C@]3(C)C(=CCC4[C@@]5(C)C[C@@H](O)[C@H](O)C(C)(C)C5[C@H](O)C[C@]43C)[C@@H]2[C@@H]1O` (some centres undefined), the Potency entry in test [1] and in test [2] was “inactive” each time.
Take `CC1CCC2(CO)C(C(=O)O)=CCCC2C1(C)CCc1ccoc1` (centres undefined): the Potency result in test [1] and in test [2] was “inactive” each time.
Regarding `CCn1cc(NC(=S)Nc2cc(Cl)ccc2OC)c(C(N)=O)n1`, the Potency result in test [1] and in test [2] was “inactive” each time.
With `C[C@H](Nc1ncnc2nc[nH]c12)c1cc2ccc(F)cc2nc1-c1ccccn1`, the Potency entry in test [1] was “inactive”. The Potency in test [2] is 833 nM (active).
With `CC1(C)CC[C@]2(C(=O)O)CC[C@]3(C)C(=CCC4[C@@]5(C)C[C@@H](O)[C@H](O)C(C)(C)C5CC[C@]43C)C2C1` (some centres undefined), the Potency entry in test [1] and in test [2] was “inactive” in each case.
For `C/C(=C\CC[C@@H](C)[C@H]1CC(O)[C@@]2(C)C3CC[C@H]4C(C)(C)[C@@H](OC5OCC(O)C(O)C5OC5OC(CO)C(O)C(O)C5O)CC[C@@]45C[C@@]35CC(O)[C@]12C)C(=O)O` (some centres undefined), the Potency result in test [1] and in test [2] was “inactive” in each case.
On to `CC1(C)CC[C@]2(C(=O)O[C@@H]3O[C@H](CO)[C@@H](O)[C@H](O)[C@H]3O)CC[C@]3(C)C(=CCC4[C@@]5(C)C[C@@H](O)[C@H](O)[C@](C)(C(=O)O)C5CC[C@]43C)C2C1O` (some centres undefined), for which the Potency entry in test [1] and in test [2] was “inactive” each time.
Turning to `COc1c(C)c(OCC(O)C(C)(C)O)cc2c1COC2=O` (centres undefined), the Potency result in test [1] and in test [2] was “inactive” each time.
Turning to `CC(C)CNCc1ccc(-c2ccccc2S(=O)(=O)N2CCCC2)cc1`, the Potency result in test [1] and in test [2] was “inactive” throughout.
On to `CC(C)(O)/C=C/C1=CC(=O)[C@@](C)(O)C[C@H]1O`, for which the Potency result in test [1] and in test [2] was “inactive” throughout.
